Experiments:
Settings in all cases: Compound concentration 20.0 uM
[1] = molecular target: Tyrosine-protein kinase ABL1 (Homo sapiens) (UniProt P00519)
[2] = molecular target: Bromodomain-containing protein 4 (Homo sapiens) (UniProt O60885)
[3] = molecular target: Cyclin-dependent kinase 2 (Homo sapiens) (UniProt P24941)
[4] = molecular target: Casein kinase I isoform delta (Homo sapiens) (UniProt P48730)
[5] = molecular target: Glycogen synthase kinase-3 beta (Homo sapiens) (UniProt P49841)
[6] = molecular target: Mitogen-activated protein kinase 1 (Homo sapiens) (UniProt P28482)
[7] = molecular target: T1, Aurora kinase A (Homo sapiens) (UniProt O14965)
T1 sequence (whole entry): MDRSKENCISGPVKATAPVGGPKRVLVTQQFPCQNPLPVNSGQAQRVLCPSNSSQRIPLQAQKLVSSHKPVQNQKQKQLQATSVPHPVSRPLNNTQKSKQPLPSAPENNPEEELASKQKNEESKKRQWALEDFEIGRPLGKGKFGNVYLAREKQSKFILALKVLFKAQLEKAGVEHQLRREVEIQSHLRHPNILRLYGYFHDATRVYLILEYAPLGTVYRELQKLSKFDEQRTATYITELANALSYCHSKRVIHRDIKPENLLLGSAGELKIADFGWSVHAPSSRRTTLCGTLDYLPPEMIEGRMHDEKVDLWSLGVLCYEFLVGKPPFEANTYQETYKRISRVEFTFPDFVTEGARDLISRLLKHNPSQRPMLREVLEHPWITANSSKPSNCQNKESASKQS

[8] = molecular target: T2, Transcription intermediary factor 1-alpha (Homo sapiens) (UniProt O15164)
T2 sequence (whole entry): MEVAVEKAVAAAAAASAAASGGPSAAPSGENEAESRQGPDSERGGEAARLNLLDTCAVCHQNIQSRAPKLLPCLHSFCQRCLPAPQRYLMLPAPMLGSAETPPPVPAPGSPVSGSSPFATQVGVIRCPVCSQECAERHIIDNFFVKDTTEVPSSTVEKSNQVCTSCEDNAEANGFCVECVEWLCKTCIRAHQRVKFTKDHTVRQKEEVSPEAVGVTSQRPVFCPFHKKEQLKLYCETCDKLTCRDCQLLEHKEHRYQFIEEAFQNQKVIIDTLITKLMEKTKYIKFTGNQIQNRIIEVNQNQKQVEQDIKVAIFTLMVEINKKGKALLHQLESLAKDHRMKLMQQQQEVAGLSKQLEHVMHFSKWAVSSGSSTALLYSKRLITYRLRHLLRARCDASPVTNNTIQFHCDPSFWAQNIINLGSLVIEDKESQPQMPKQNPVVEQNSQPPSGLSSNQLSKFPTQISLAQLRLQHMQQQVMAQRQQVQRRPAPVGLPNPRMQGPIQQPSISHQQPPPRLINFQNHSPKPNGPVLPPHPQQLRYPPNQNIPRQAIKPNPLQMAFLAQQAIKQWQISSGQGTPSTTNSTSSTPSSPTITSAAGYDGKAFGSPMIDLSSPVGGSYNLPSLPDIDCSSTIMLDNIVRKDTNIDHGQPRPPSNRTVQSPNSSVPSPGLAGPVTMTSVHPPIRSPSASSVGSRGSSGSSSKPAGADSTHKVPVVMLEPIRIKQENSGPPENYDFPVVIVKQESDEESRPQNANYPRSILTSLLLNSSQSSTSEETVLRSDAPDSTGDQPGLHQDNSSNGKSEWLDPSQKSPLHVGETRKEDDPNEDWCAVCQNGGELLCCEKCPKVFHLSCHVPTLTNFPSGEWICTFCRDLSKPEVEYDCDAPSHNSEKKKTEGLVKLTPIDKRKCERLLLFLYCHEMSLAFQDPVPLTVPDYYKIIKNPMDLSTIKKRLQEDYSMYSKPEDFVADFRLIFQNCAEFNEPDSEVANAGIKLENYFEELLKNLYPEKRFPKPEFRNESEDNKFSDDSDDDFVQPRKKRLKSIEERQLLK

Chain of Tyrosine-protein kinase ABL1 (Homo sapiens) (P00519 whole entry): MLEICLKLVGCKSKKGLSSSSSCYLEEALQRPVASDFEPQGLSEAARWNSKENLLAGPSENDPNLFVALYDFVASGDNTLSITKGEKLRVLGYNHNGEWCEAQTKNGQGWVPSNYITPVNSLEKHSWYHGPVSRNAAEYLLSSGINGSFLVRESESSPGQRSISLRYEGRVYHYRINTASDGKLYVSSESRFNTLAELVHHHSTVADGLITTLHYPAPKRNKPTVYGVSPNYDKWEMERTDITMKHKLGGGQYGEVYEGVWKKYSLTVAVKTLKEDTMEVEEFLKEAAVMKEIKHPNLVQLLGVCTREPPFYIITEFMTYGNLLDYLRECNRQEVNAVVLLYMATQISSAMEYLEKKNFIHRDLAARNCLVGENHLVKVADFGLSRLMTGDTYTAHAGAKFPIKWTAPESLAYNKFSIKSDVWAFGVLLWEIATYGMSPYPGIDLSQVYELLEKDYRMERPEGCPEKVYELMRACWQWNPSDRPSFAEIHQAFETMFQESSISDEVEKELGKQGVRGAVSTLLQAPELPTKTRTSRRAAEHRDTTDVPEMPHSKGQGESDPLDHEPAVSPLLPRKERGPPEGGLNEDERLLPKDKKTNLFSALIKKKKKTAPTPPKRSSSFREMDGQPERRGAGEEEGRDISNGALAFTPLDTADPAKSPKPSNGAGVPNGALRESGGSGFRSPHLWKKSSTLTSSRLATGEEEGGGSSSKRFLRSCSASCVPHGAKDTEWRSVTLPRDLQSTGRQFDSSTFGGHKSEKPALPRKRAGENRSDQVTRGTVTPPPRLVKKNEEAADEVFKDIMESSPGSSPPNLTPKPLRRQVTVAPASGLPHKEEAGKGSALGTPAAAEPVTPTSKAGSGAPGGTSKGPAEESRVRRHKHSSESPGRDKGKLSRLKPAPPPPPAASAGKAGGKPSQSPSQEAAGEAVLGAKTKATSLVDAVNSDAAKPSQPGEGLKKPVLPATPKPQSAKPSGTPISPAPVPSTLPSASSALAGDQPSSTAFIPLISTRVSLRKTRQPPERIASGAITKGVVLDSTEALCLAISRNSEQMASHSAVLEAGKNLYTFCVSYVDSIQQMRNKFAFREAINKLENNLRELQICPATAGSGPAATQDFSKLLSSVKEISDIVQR
Chain of Casein kinase I isoform delta (Homo sapiens) (P48730 whole entry, looked up, canonical isoform): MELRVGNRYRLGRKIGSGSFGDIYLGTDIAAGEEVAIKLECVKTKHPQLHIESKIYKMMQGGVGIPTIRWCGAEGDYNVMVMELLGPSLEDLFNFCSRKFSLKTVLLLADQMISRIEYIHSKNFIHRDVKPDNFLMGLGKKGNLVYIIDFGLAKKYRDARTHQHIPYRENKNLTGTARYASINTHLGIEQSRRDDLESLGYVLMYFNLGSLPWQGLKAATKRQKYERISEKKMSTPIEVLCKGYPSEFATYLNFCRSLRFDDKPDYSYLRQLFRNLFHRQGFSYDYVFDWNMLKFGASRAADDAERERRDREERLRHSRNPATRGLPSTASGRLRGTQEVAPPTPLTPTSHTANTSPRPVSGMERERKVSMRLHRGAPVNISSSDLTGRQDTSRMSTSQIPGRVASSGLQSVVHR
Chain of Mitogen-activated protein kinase 1 (Homo sapiens) (P28482 whole entry): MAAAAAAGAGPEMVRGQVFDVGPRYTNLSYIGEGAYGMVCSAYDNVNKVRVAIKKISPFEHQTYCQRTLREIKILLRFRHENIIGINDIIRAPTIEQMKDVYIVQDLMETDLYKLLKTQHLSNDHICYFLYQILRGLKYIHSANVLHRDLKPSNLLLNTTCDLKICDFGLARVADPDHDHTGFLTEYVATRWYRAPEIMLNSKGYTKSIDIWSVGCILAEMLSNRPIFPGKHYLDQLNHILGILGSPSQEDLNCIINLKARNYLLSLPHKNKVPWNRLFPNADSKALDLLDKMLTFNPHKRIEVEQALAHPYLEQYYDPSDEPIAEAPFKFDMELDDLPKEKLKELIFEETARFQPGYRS
Chain of Glycogen synthase kinase-3 beta (Homo sapiens) (P49841 whole entry, looked up): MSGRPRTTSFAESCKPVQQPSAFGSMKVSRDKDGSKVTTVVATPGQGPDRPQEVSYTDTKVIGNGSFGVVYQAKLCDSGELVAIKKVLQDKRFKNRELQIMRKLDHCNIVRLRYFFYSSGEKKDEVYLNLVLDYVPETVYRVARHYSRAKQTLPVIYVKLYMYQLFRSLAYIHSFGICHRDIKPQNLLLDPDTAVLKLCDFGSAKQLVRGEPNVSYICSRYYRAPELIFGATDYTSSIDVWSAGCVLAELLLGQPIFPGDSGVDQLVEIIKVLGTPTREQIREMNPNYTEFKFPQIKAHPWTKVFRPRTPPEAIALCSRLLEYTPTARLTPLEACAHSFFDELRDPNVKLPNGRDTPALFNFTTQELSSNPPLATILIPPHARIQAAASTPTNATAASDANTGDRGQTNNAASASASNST

Structure (SMILES)	ΔTm [1] [°C]	ΔTm [2] [°C]	ΔTm [3] [°C]	ΔTm [4] [°C]	ΔTm [5] [°C]	ΔTm [6] [°C]	ΔTm [7] [°C]	ΔTm [8] [°C]
OC[C@H]1O[C@@H](c2ccc(Cl)c(Cc3ccc(O[C@H]4CCOC4)cc3)c2)[C@H](O)[C@@H](O)[C@@H]1O	0.58	-2.67	-0.08	-0.33	-0.36	0.5	-1.72	-0.73
C[C@@H](Oc1ccc(S(C)(=O)=O)cc1C(=O)N1C[C@@H]2C[C@]2(c2cc(C(F)(F)F)on2)C1)C(F)(F)F	0.62	-3.24	0.09	-0.17	-0.39	0.07	-2.51	0.43
CCn1nc(C2CC2)cc1Nc1nc(C(=O)NC)nc2[nH]c3cc(-c4c(C)noc4C)c(OC)cc3c12	0.56	8.71	-0.11	-0.18	-1.43	0.23	-2.42	0
O=C(NCC1(c2nc(-c3ccccc3)cs2)CCOCC1)c1cccc(-c2noc(C(F)(F)F)n2)c1	0	-2.25	0.39	0.15	-0.34	-4.88	-0.64	-1.09
CCc1oc2ccccc2c1C(=O)c1cc(Br)c(O)c(Br)c1	0.11	-6.7	-2.31	-9.78	0	-2.33	0.35	0
Cc1cc(Cl)cc(-c2c3sc(CN4C(=O)C5C(C4=O)C5(C)C)cc3nn2C)c1OC1CCNCC1 (centres undefined)	0.34	-5.5	0.13	-0.45	-0.24	-0.05	-2.64	-1.23
Cc1cc(C)nc(SCC(=O)Nc2ncc(Cc3cccc(OCc4cn(Cc5ccccc5)nn4)c3)s2)n1	-4.58	-6.78	-3.98	-2.38	-0.77	0.65	-2.36	3.08
O=C(c1cc(Cc2n[nH]c(=O)c3ccccc23)ccc1F)N1CCN(C(=O)C2CC2)CC1	0.22	15.7	0.66	-0.42	-4.34	0.4	-2.14	-1.81
CC(C)c1cc(C(=O)N2Cc3ccc(CN4CCN(C)CC4)cc3C2)c(O)cc1O	1.01	-1.29	0.67	0.22	-0.43	-0.06	-0.12	-0.61
COc1cc2c(NC3CCN(C)CC3)cc(-c3ccc(C)o3)nc2cc1OCCCN1CCCC1	0.3	0.18	0.69	0.17	0.49	0.01	0.09	-0.54
CCCCNc1cc(C(=O)O)cc(S(N)(=O)=O)c1Oc1ccccc1	0.19	-1.86	-0.19	0.17	-0.41	0.13	0.14	0.82
COc1cc2c(cc1OC)[C@H]1C[C@@H](O)[C@H](CC(C)C)CN1CC2	0.04	1.89	0.25	-0.17	-0.88	0.59	-0.72	0.12
O=C(O)Cn1nnc(-c2ccc(CN(CCCCOc3ccc(CN4CCCC4)cc3)CCc3ccccc3)cc2)n1	0.12	-3.23	-1.15	0.14	-0.71	-0.45	-2.88	-1.13
CCCSc1nc(N[C@@H]2C[C@H]2c2ccc(F)c(F)c2)c2nnn([C@@H]3C[C@H](OCCO)[C@@H](O)[C@H]3O)c2n1	0.97	-3.15	-0.32	-0.02	-1.82	0.5	-2.27	0.03
Cc1cc2cc(NS(=O)(=O)c3ccc(C#N)cc3)ccc2n(C)c1=O	0.57	-0.91	0.09	0.09	0.03	-3	-1.09	0.17
O=[N+]([O-])c1ccc(CSc2ncnc3c2ncn3[C@@H]2O[C@H](CO)[C@@H](O)[C@H]2O)cc1	-0.08	-1.24	-0.1	-0.39	-0.67	0.1	-1.6	-0.18
CC/C(=C(/CC)c1ccc(O)cc1)c1ccc(O)cc1	-0.96	-4.78	-5.57	-0.81	-3.54	-12.2	-1.78	1.49

Structure (SMILES)	ΔTm [1] [°C]	ΔTm [2] [°C]	ΔTm [3] [°C]	ΔTm [4] [°C]	ΔTm [5] [°C]	ΔTm [6] [°C]	ΔTm [7] [°C]	ΔTm [8] [°C]
CN(C)CC(c1ccc(O)cc1)C1(O)CCCCC1 (centres undefined)	0.19	-2.16	0.04	-0.35	-1.41	0.1	-1.27	0.3
Cc1nc(-c2cnc(NC(C)C)n(C)c2=O)ccc1Oc1ccnc(-c2cnn(C)c2)c1	13.3	-1.75	0.63	0.37	-0.22	-0.25	0.8	-1.36
Cc1cc(OCc2nnc(SC3CCCC3)n2-c2cccnc2)ccc1-c1ccc(S(C)(=O)=O)cc1	-1.4	-2.52	0.2	-0.2	-4.14	0	-1.26	0.18
O=c1[nH][nH]c(=O)c2cc(OCC3CCCCC3)ccc12	2.06	-1.15	1.01	-0.01	2.16	0.61	-0.19	1.88
C/C=C1\NC(=O)[C@H]2CSSCC/C=C/[C@H](CC(=O)N[C@H](C(C)C)C(=O)N2)OC(=O)[C@H](C(C)C)NC1=O	-1.22	-2.72	-0.96	-0.77	-0.05	-6.13	-0.48	0.22
C[C@@H]1O[C@@H](CC(=O)O)CC2=C1C(=O)c1c(O)cccc1C2=O	0.53	-3.04	0.21	-1.39	-2.21	-0.24	-2.94	-2.3
FC(F)(F)Cn1cc(-c2ccncc2)c(-c2ccc(OCc3ccc4ccccc4n3)cc2)n1	1.54	-3.29	0.14	1.23	-1.19	0.65	0.56	-0.98
Nc1ccc(-c2cccs2)cc1NC(=O)c1ccc2nc(N3CCNCC3)ccc2c1	3.35	-2.49	1.41	0.14	0.38	-0.25	-0.39	-0.74
CN(C(=O)CCCOc1ccc2[nH]c(=O)ccc2c1)C1CCCCC1	0.63	-1.68	0.09	-0.15	0.07	0.58	-2.27	-2.36
CN(C)CCCNC(=O)c1ccc(-c2cc(O)c3ncccc3c2)cc1	1.29	1.76	0.45	0.58	0.54	0.28	-1.28	1.21
CC(=O)N[C@@H](C)C(=O)N[C@@H](CCC(=O)O)C(=O)N[C@H](C(=O)N[C@@H](C=O)CC(=O)O)C(C)C	0.22	-2.8	-0.37	0.14	-0.69	0.23	-1.91	-0.66
COc1ccc2nc3[nH]nc(C)c3c(NCCOCCO)c2c1	0.63	-1.31	0.26	0.76	2.8	-0.01	0.31	-0.59
O=C(c1cc(Cc2n[nH]c(=O)c3ccccc23)ccc1F)N1CC(CNC2CC2)C1	0.54	-1.65	0.08	-0.14	-0.61	0.06	-2.47	0.44
Cc1ccc(NC2=CC(=O)c3sc(C)nc3C2=O)cc1	0.31	-1.66	0.97	-0.17	-0.8	0.04	-0.65	-1.44
CC(C)(C)NS(=O)(=O)c1cccc2c(NC(=O)[C@H](Cc3ccccc3)NC(=O)C3CCCCC3)cccc12	0.13	1.07	0.3	-1.46	-0.2	-10.5	-2.29	2.01
CC(C)Cn1c(=O)n(C)c(=O)c2c(C(=O)N3CC[C@@H](O)C3)c(Cc3ccnc4ccccc34)sc21	-0.39	2.2	0.16	0.09	-1.09	0.11	-0.87	2.02
